# A selection: hits, their analogues and other compounds. The true share with any hit is near 2.6%.
# TCR-CD3 inh – blocks the human TCR-CD3 interaction; TAMRA-labeled TCR probe fluorescence, biochemical; inhibition, % at 9.4 µM; hit rate 0.37% among 360,000; in the data active = inhibition above about 19%;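 also: recombinant mutant TCR 2C K166C tagged with TAMRA read by polarization; 0% = receptor in buffer alone and 100% = receptor with positive control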
# PRMT1 FP inh – inhibitors of human PRMT1; recombinant PRMT1, activity-based probe fluorescence polarization; inhibition, % at 2.79 µM; hit rate 1.3% among 370,000;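 active = inhibition above about 21% made by adding two undisclosed values, limit read from the data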
# PAD4 inh – blocks human protein arginine deiminase 4; hit rate 0.41% among 330,000; AID 485272; inhibition, % at 6.36 µM; recombinant PAD4, RCA probe fluorescence polarization;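 active = percent inhibition above a cutoff equal to the mean of all tested compounds plus 3 SD, cut at about 15% in these data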;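 also: 0% = PAD4 with RCA probe and DMSO and 100% = probe without PAD4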
# Fam108B inh – counter-screen for RBBP9 inhibitors: inhibitors of mouse Fam108B | recombinant Fam108B, FP-Rh probe fluorescence polarization | inhibition, % at 9.51 µM | hit rate 0.33% among 300,000 | AID 1947;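 active = inhibition above the screen mean inhibition plus 3 SD, computed separately per campaign, cut at about 18% in these data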;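 also: inhibitors lower polarization as less probe binds the enzyme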
# SIAE inh – blocks human sialic acid acetylesterase | Q9HAT2 | SIAE FP-Rh probe binding, fluorescence polarization | inhibition, % at 9.66 µM | hit rate 0.69% among 370,000;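 active = inhibition above a cutoff: mean of compounds within the control limits plus 3 SD of those, cut at about 17% in these data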;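 also: 0% = plate median of compound wells and 100% = probe without SIAE protein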
# Target sequence (Q9HAT2 whole entry, looked up): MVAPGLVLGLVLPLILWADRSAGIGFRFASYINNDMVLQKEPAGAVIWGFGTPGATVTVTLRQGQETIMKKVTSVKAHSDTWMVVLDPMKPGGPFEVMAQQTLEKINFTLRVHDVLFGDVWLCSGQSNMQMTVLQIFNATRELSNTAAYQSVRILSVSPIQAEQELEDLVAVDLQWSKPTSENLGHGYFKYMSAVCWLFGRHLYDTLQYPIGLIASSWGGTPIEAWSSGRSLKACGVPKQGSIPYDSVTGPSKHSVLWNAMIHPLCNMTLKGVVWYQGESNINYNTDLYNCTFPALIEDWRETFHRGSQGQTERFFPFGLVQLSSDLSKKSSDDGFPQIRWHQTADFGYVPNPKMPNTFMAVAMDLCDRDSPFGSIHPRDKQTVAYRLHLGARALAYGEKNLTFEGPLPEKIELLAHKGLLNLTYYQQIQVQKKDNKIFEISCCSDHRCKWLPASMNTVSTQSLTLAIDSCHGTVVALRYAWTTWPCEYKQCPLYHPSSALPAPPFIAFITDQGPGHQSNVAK
# PME-1 primary – blocks human protein phosphatase methylesterase 1; inhibition, % at 5.9 µM; recombinant PME-1, FP-Rh probe fluorescence polarization; hit rate 0.53% among 320,000;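 active = inhibition above the campaign mean of all compounds plus 3 SD, cut at about 26% in these data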;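 also: competitive labeling of PME-1 active site by serine hydrolase directed probe; 0% = PME-1 with DMSO and 100% = wells lacking PME-1 enzyme; inhibitors block probe labeling so polarization falls and inhibition rises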
# SIAE confirm – confirmation of human SIAE inhibitors; inhibition, % at 9.66 µM; SIAE FP-Rh activity-based probe, fluorescence polarization; hit rate 13% among 2,300; shares compounds with SIAE inh;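 active = mean inhibition of the replicates above the hit cutoff set in the primary screen, cut at about 17% in these data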;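 also: 0% = SIAE with DMSO and probe and 100% = probe without SIAE; inhibitors lower polarization as more probe stays unbound to SIAE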
# Active calls of the source: *; . = not tested or not shown.
SMILES,TCR-CD3 inh,PRMT1 FP inh,PAD4 inh,Fam108B inh,SIAE inh,PME-1 primary,SIAE confirm
Cc1c(C(=O)Nc2ccc3c(c2)CCC3)cccc1[N+](=O)[O-],-3,-3,1,4,18*,3,-2
COc1ccc(/C=N/c2c(-c3ccco3)nc3ccccn23)cc1OC,5,17,10,1,25*,4,7
COC(=O)C(Nc1ccccc1Cl)(c1cc(C)c(O)c(C)c1)C(F)(F)F (centres undefined),5,1,-5,2,-13,1,.
COc1ccc(OCCC(=O)OCC(=O)NCc2ccco2)cc1,0,2,4,3,0,-1,.
CC(C)=C1C2CCC1C(C(=O)NCCc1ccccc1)C2C(=O)O (centres undefined),5,-2,-4,0,21*,3,-2
CN(Cc1ccccc1)C(=O)OCc1cn(Cc2ccc(C(F)(F)F)cc2)nn1,.,3,.,.,5,.,.
CCCCNC(=O)C1CCCN1C(=O)Nc1cc(Cl)cc(Cl)c1 (centres undefined),.,2,.,.,-9,.,.
COc1cc(C=Nn2c(-c3cc(C)[nH]n3)n[nH]c2=S)cc(Br)c1O,.,2,.,.,-1,.,.
COc1cc(/C=C2\SC(=S)N(NC(=O)c3ccccc3O)C2=O)ccc1O,-87,5,-49,-171,-98,-211,.
Cc1nc2ccc(S(=O)(=O)NC(C(=O)N3CCCC3)C(C)C)cc2s1 (centres undefined),1,1,2,-2,2,0,.
CCCCCCCCN1C(=O)[C@@H](CC(=O)NCc2ccc(C)o2)C[C@@]2(C(=O)OC)C1=C[C@H](C(C)C)O[C@@H]2C1CC1,.,0,.,.,1,.,.
CN(C)CCCn1c(NCc2ccc3c(c2)OCO3)nc2ccccc21,3,1,-4,7,18*,6,5
CCO/C=C/C(O)(CNC(=O)c1ccc(C(C)(C)C)cc1)C(F)(F)F (centres undefined),-5,0,1,1,60*,-5,-1
CCN1CCN(Cc2nc3ccc([N+](=O)[O-])cc3c(=O)n2-c2ccc(OC)cc2OC)CC1,-10,-5,-3,2,19*,2,0
C/C(=N\NC(=O)c1cc2ccccc2cc1O)c1ccc(C)o1,1,-1,-3,8,24*,-9,-2
COc1ccc(CNS(=O)(=O)/C=C/c2cc(C)ccc2CNC(=O)OC(C)(C)C)cc1,.,-7,.,.,5,.,.
Cc1cc(C)n2nc(SCc3nnc(-c4ccccc4Br)o3)nc2n1,4,-1,-6,1,22*,4,1
CCC(C(=O)Nc1ccccc1N1CCCC1)c1cccc(C)c1 (centres undefined),.,-1,.,.,0,.,.
Cc1occc1C(=O)NNC(=S)Nc1cccc([N+](=O)[O-])c1,4,-1,2,-2,22*,6,3
O=C(NCC1COCCO1)C1CCN(S(=O)(=O)c2cccs2)CC1 (centres undefined),.,-1,.,.,-1,.,.
S=C(NNc1ccnc2cc(Cl)ccc12)Nc1ccccc1Cl,7,9,-1,3,24*,22,20*
CC1CCC/C(=N/NC(=O)c2ccccc2-n2cccc2)C1 (centres undefined),3,-1,1,-1,42*,-11,8
O=C(c1cc(-c2ccc(Cl)cc2)nc2ccccc12)N1CCN(c2ncccn2)CC1,.,5,.,.,-3,.,.
Cc1ccc(-c2nc3ncccn3c2NC(=O)c2ccc(F)cc2)cc1,.,1,.,.,4,.,.
COc1cccc(-c2nnc(SCC(=O)OC(C)C)n2-c2ccc(Cl)cc2)c1,.,2,.,.,0,.,.
COc1ccc(C(C)(C)C)cc1NC(=O)CCCn1c(=O)oc2ccccc21,11,-1,0,2,76*,10,1
O=S(=O)(Nc1ccc(N=Nc2ccc(O)c3ccccc23)cc1)c1ccccc1,2,6,-17,15,36*,39*,-38
C=C1N(C)c2cc([N+](=O)[O-])c(N)cc2C1(C)C,1,3,2,3,18*,12,15
O=[N+]([O-])c1ccccc1S(=O)(=O)NCc1ccco1,5,-6,-4,-3,-3,-1,.

# Bioassay records: PubChem BioAssay, The Scripps Research Institute Molecular Screening Center
